Experimental data as given in PubChem BioAssay AID504690 (Sanford-Burnham Center for Chemical Genomics, 2011).
The campaign covered roughly 350,000 compounds. About 2,700 (0.77%) were called active. This is one part of a sample in which actives are shown more often than they occur. Values without a mark were called inactive.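 How the source made its calls: active means inhibition reaching at least a set limit at 20 µM in the primary screen (cut at about 59% in these data); inactive means the rest.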

test system: glucose-6-phosphate dehydrogenase-6-phosphogluconolactonase (Plasmodium falciparum 3D7); assay: PfG6PD enzyme inhibitors, primary screen, biochemical, fluorescence intensity, uHTS (AID 504690); conditions: PfGluPho enzyme, NADPH resazurin-diaphorase fluorescence; at 20 µM; stronger effect = higher value;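 further: 0% = DMSO wells with substrate and 100% = DMSO wells lacking glucose-6-phosphate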

| Compound | inhibition |
| --- | --- |
| O=C(NN=Cc1ccc2c(c1)CCC2)c1ccccc1O | -13.6% |
| O=C(CCn1nnc2ccccc21)OCC(=O)c1ccc([N+](=O)[O-])cc1 | 59.2% (active) |
| C=C1c2cccc(OC)c2O[C@H](C(=O)OCC)[C@@H]1CCCCCC | 77.8% (active) |
| O=C(OCc1cn([C@@H]2C[C@H](c3ccc(Cl)cc3)N(Cc3cccs3)C[C@H]2O)nn1)c1ccccc1 | 11.3% |
| Cc1ccc(NC(=O)OCCNC(=O)c2ccncc2)cc1 | -14.7% |
| Clc1ccc(Nc2ccc3ccccc3n2)cc1 | 31.9% |
| O=S1(=O)N=C(N(CCO)/N=C/c2ccccc2F)c2ccccc21 | -22.8% |
| O=C(COC(=O)CN1C(=O)C2CCCCC2C1=O)Nc1ccc(F)c(F)c1F (configuration not stated) | 14.5% |
| Cc1cccc(N2CCC(NCc3c(C(=O)N4CCCCC4)nc4c(C)cccn34)CC2)c1 | -3.68% |
| O=C(N/N=C/c1ccccn1)C12CC3CC(CC(C3)C1)C2 | -7.42% |
| C=CCn1c(SCC(N)=O)nnc1-c1cc2c(s1)CCC(CC)C2 (configuration not stated) | 2.97% |
| NC(=O)CSc1nnc(NC(=O)c2ccc(Br)o2)s1 | 21.1% |
| Fc1ccc(/C=N/n2c(COc3ccccc3)n[nH]c2=S)cc1 | 27.2% |
| CN(C)C(=O)c1ccc(NC(=O)COC(=O)c2cc3c(s2)CCCCC3)cc1 | -5.04% |
| CCN(CCCCOC(=O)c1ccc(OC)c(OC)c1)C(C)Cc1ccc(OC)cc1 (configuration not stated) | -1.86% |
| CC(C)C(=O)Nc1ccc2c3c(cccc13)CC2 | -13.6% |
| O=C(CCS(=O)(=O)c1cccc2nonc12)NCCc1ccccc1Cl | 0.62% |
| O=C1CCC(C(=O)OCC(=O)Nc2ccc(OC(F)F)cc2)=NN1 | 3.76% |
| CCOc1c2ccc(C(=O)NCc3ccc(OC(F)(F)F)cc3)cc2nn1C | 1.65% |

| Compound | inhibition |
| --- | --- |
| COc1cc2ccccc2cc1C(=O)Nc1ccccc1C | -15.2% |
| CCc1cc(C(=O)c2ccc(OC)cc2)c(NC(=O)CN2CCN(C)CC2)s1 | -3.28% |
| CCc1nonc1NC(=O)c1oc2ccc(Cl)cc2c1C | -9.82% |
| O=C(c1ncn2c1c(=O)[nH]c1ccccc12)N1CCc2ccccc2C1 | 8.24% |
| O=C(C1CC(=O)N(C2CCCCC2)C1)N1CCN(c2ccccc2)CC1 (configuration not stated) | 1.77% |
| O=C(Oc1c(-c2ccco2)oc2ccccc2c1=O)c1cccnc1 | -16.3% |
| O=C(c1ccc(S(=O)(=O)N2CCCC2)cc1)N1CCN(c2ccccc2F)CC1 | 7.54% |
| O=C(Nc1ccc(S(=O)(=O)N2CCOCC2)cc1)c1ccc2ncsc2c1 | 72.8% (active) |
| CN1C2CCC1CC(NC(=O)c1ccc([N+](=O)[O-])cc1)C2 (configuration not stated) | -5.81% |
| Cc1ccc(NC(=O)Cn2sc3ccccc3c2=O)cc1 | 125% (active) |
| Cc1nc(=O)c(-c2ccccc2)c(C)n1-c1ccc(Br)cc1 | -0.2% |
| CCOc1ccc(S(=O)(=O)N2CCN(C(=S)NCC3CCCO3)CC2)cc1 (configuration not stated) | 8.65% |
| COc1ccc(N2CCN(S(=O)(=O)c3cc(Br)cnc3N)CC2)cc1 | -12.2% |
| O=C(c1ccc(Br)o1)N(c1ccccn1)C1CCCCC1 | -15.9% |
| COc1ccc(-n2c(C)cc(C(=O)CSc3nnc(-c4cccs4)o3)c2C)cc1 | 83.3% (active) |
| CCn1c(SCC(=O)Nc2sc(C)c(C)c2C#N)nnc1C1CC1 | 13.8% |
| COCCNC(=S)Nc1cc(S(=O)(=O)N2CCOCC2)ccc1N1CCCCC1 | 76.4% (active) |
| CC1=CC(C)(C)Nc2ccc(OC(=O)C(Cc3ccccc3)N3C(=O)C4CCCCC4C3=O)cc21 (configuration not stated) | 38.3% |
| CC(C)C[C@H](NC(=O)N1CCn2c1nc1ccccc12)C(=O)NC1CC1 | -6.34% |

| Compound | inhibition |
| --- | --- |
| O=C(CN1CCN(c2ccc(O)cc2)CC1)Nc1ccc(-c2ccccc2)cc1 | 69% (active) |
| CC(=O)N(C1=C(Cl)C(=O)c2ccccc2C1=O)c1ccc(C(=O)O)cc1 | 120% (active) |
| Oc1ccc(N=Cc2c(O)ccc3ccccc23)cc1 | 62.9% (active) |
| Cc1ccccc1-c1cc(C(=O)NCc2cccs2)n(CC2CC(c3cccnc3)=NO2)n1 (configuration not stated) | 1.18% |
| Cc1ccc(/C=C/C(=O)Nc2cc(S(=O)(=O)N3CCCCCC3)ccc2OCC(F)(F)F)o1 | 35.9% |
| O=C1OC(Oc2ccc(Br)cc2)(c2ccccc2)c2ccccc21 (configuration not stated) | 69.2% (active) |
| C=CCOc1ccc(Cl)cc1CNCCCN1CCOCC1 | -22.9% |
| O=C(c1cccnc1)N1CCN(S(=O)(=O)c2cccs2)CC1 | -17.9% |
| COc1ccc(Cc2nnnn2CC(=O)O)cc1 | -4.83% |
| COc1ccc(Cl)cc1NC(=O)CN(C)C(=O)CCCc1c[nH]c2ccccc12 | 78.4% (active) |
| CCOC(=O)c1cc(-c2sc(NC(=O)c3ccccc3)nc2C)n(CCO)n1 | 5.2% |
| COc1ccc2oc(=O)cc(CN3CCOCC3)c2c1 | -5.99% |
| CC(NC(=S)Nc1ccc(S(N)(=O)=O)cc1)c1ccc2c(c1)OCO2 (configuration not stated) | -1.17% |
| Cc1ccc2c(c1)N(CC(=O)NCC1CCCO1)C(=O)CO2 (configuration not stated) | 0.68% |
| S=C(Nc1cccnc1)Nc1ccccn1 | 7.51% |
| CN1CCN(c2nc(Nc3ccc(O)cc3)nc3ccccc23)CC1 | 3.52% |
| O=C(CSc1nnc(SCc2ccc(F)cc2)s1)Nc1ccc(C(=O)O)cc1 | -15.7% |
| Cc1oc(C)c(C(=O)NCCCC(=O)O)c1C(=O)NCCCC(=O)O | 2.34% |
| COC(=O)C1(CCSC)NC(c2ccc(OC)cc2OC)C2C(=O)N(c3cccc(C(C)=O)c3)C(=O)C21 (configuration not stated) | -2.47% |
